High-throughput results as filed in PubChem BioAssay.
Peg3 promoter – Peg3 promoter activity inhibition; inhibition, % at 20 µM; AID 588405; 1.7% of 360,000 active; HeLa PEG-Prom luciferase reporter, luminescence, overnight;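 active = inhibition of at least 50% at 20 µM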
CF NFkB block – cystic fibrosis NF-kB activation inhibition | 0.86% of 360,000 active | KKLEB NF-kB-GFP reporter, PAF-induced, GFP fluorescence overnight | inhibition, % at 5 µM;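 active = at least 50% inhibition at 5 µM, scaled per plate between neutral and stimulator controls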;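 also: PAF is a Pseudomonas aeruginosa culture filtrate used as stimulus; plate controls were PAF-stimulated DMSO wells for no effect and unstimulated DMSO wells for full effect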
Shn3 3UTR inh – Schnurri-3 reporter inhibition in Clone20 osteoblasts; inhibition, % at 12.5 µM; 0.52% of 360,000 active; Clone20 osteoblast Shn3 3'UTR firefly luciferase, 24 h;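 active = mean inhibition of at least 75% with every replicate also reaching 75%; inconclusive = mean inhibition at least 75% but some replicate below; inactive = mean inhibition below 75%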;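 also: 0% = median of neutral control wells and 100% = pilot-screen positive control compound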
HIF-2a block – blocks HIF-2a reporter activity; 786-0 RCC cells HIF-2a reporter, luciferase luminescence, overnight; inhibition, % at 18.8 µM; 0.72% of 360,000 active; AID 624352;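 active = inhibition of the luminescence signal of 40% or more relative to plate controls, in a single-dose primary screen at 18.75 µM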
KKLEB tox – counter-screen for CF NF-kB inhibitors: cytotoxicity; KKLEB CF airway cells viability, ATPlite luminescence, overnight; stronger effect = lower value; cells stimulated with P. aeruginosa culture filtrate; activity change (cytotoxicity), % at 5 µM; 0.36% of 360,000 active; AID 602141;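 active = corrected activity change at or below -50% at 5 µM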
CF NFkB inh conf – confirmation of cystic fibrosis induced NF-kB inhibitors | shares compounds with CF NFkB block | KKLEB CF airway cells, PAF-induced NF-kB-GFP fluorescence, overnight | inhibition, % at 5 µM | 64% of 1,300 active | AID 602472; in the data active = inhibition above about 40%;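 also: stimulus PAF is a Pseudomonas aeruginosa filtrate and not platelet activating factor; plate controls were DMSO wells with stimulus for no effect and unstimulated DMSO wells for full effect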
* hit, by the source's call; ? = inconclusive; / = not tested or not shown. Compounds with a hit are over-represented: about 2.6% of the library has one in this group of screens.

SMILES	Peg3 promoter	CF NFkB block	Shn3 3UTR inh	HIF-2a block	KKLEB tox	CF NFkB inh conf
Cc1ccc(S(=O)(=O)n2cc(-c3ccccc3)c3ccccc32)cc1	-8	53*	19	0	-12	78*
COc1cccc(NC(=O)CN(C)CC(=O)Nc2ccc(C)c([N+](=O)[O-])c2)c1	8	66*	38	2	0	76*
COc1ccc(OC)c(S(=O)(=O)NCC(c2ccco2)S(=O)(=O)c2ccccc2)c1 (stereo unspecified)	4	50*	-31	2	12	24
COc1ccc(OC)c(-c2nnc3n2N=C(c2ccc(OC)c(OCC4CC4)c2)CS3)c1	33	60*	6	29	7	84*
CC1(C(=O)NCc2cccs2)CCN1CCc1ccccc1 (stereo unspecified)	-4	12	-7	11	-2	/
COCCN1Cc2cccc(C(=O)Nc3cccc(-c4nc5ccccc5[nH]4)c3)c2C1=O	22	57*	9	-138	-20	68*
Cc1ccc(S(=O)(=O)N(C)CCCC(=O)Nc2cccc3ccccc23)cc1	13	10	22	16	-20	/
Cc1ccc(C(=O)CCC(=O)OC(C)C(=O)NC2CCCCC2C)cc1 (stereo unspecified)	1	-8	-5	-10	-5	/
O=C1CC[C@@H](CN(Cc2ccccn2)Cc2nc(Cc3cccc(C(F)(F)F)c3)no2)N1	1	-5	-7	14	-2	/
CC(C)C[C@@H](CN1CCCC1CN1C(=S)NC[C@@H]1Cc1ccc(O)cc1)N1C[C@H](Cc2ccc(O)cc2)N(CC2CCCCCC2)C1=S (stereo partly specified)	91*	52*	83	-35	0	61*
Cc1ccc(C(=O)N2CC(=O)Nc3ccc(F)cc3C2c2ccccc2)cc1 (stereo unspecified)	12	-6	15	18	0	/
O=C(Nc1ccc(F)cc1)Nc1nnc(COc2ccccc2F)s1	45	58*	6	-2	-24	44*
COc1ccc2nc(Nc3nc(CSc4nc5ccccc5[nH]4)cc(=O)[nH]3)nc(C)c2c1	98*	103*	41	-17	-46	101*
CCc1ccc(-c2n[nH]nc2C2=CC(=O)C[C@H](c3ccc(F)cc3)C2)cc1	36	61*	12	5	1	40
Cc1ccc(CNC(=O)c2cc3c(=O)n4ccccc4nc3n(Cc3ccco3)c2=N)cc1	-8	-1	12	3	-8	/
CCN(c1ccccc1)S(=O)(=O)c1nnc(NC(=O)C(C)C)s1	6	-4	12	7	-2	/
COc1ccc(OC)c(S(=O)(=O)N2CCN(c3ccccc3)CC2)c1	17	-12	6	9	13	/
COc1ccc(Cl)cc1NC(=O)NCc1ccc2c(c1)OCO2	-4	-10	7	-17	4	/
COc1cc(/C=C/CNC[C@H]2O[C@@H](n3ccc(=O)[nH]c3=O)[C@H](O)[C@@H]2O)ccc1O	4	6	-13	4	3	/
C=CCN(CC(=O)NC1CC1)S(=O)(=O)c1cccc(C(F)(F)F)c1	-4	17	-7	-4	-19	/
COc1ccc(CC(=O)N(Cc2ccccc2)c2cccc(C)c2)cc1OC	6	1	14	3	-6	/
COC(C/C=C/C(=O)[C@H](C)OCc1ccccc1)OC	20	58*	-62	15	-16	-35
CCCN(CC(=O)Nc1ccccc1OC)C(=O)c1cc(-c2cccs2)nn1-c1ccccc1	35	7	35	12	-11	/
CCn1c2ccccc2c2cc(/C=N/n3cnnc3)ccc21	38	-13	28	23	-26	/
CCOC(=O)c1ccc(NC(=O)c2c(N)n(Cc3ccccc3)c(=O)[nH]c2=O)cc1	10	58*	27	3	-48	33
SMILES	Peg3 promoter	CF NFkB block	Shn3 3UTR inh	HIF-2a block	KKLEB tox	CF NFkB inh conf
Cc1cc(N/N=C/c2ccc(N(C)C)cc2)c2ccccc2n1	26	-12	1	-120	2	/
Cc1ccc(-c2ccc(CN3C(C)C(=O)N(Cc4cn(CC5CCCCC5)nn4)CCS3(=O)=O)cc2)cc1 (stereo unspecified)	12	76*	18	-35	-24	40
CN(Cc1cc(Cl)cc(Cl)c1O)Cc1c(O)ccc2ccccc12	18	59*	-12	12	-17	8
Nc1c(N(CCC2=CCCCC2)C(=O)CCCOc2ccccc2)c(=O)[nH]c(=O)n1Cc1ccccc1	13	6	25	11	-4	/
c1cc(-c2cnc3cccnn23)c2cccnc2c1	6	75*	5	28	-21	51*
O=C(/C=C/c1cccc([N+](=O)[O-])c1)n1cnc2ccccc21	100*	82*	92*	28	-3	67*
O=C(Nc1nc2ccc(Cl)cc2s1)[C@@H]1CCCN1C(=O)c1cccs1	-108	53*	-16	-130	-21	39
